High-throughput results from PubChem.
Shown is part of a subset that was picked to be rich in hits.
Pf Dd2 growth: Plasmodium falciparum Dd2 growth inhibition. 120,000 compounds, 4.3% hits. AID 1347417. P. falciparum Dd2 growth, SYBR Green, 72 h. Potency, µM (highest dose often 28.9 µM), for the others: at the highest dose activity, negative = inhibition, actives largely listed as inhibitors; active means well fitted inhibition curve with a large enough effect;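 further: plate controls were DMSO vehicle for no effect and reference drug for full effect; nearly all actives have a fitted effect of over 65% in size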
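Infected erythrocytes (Dd2, 0.3% parasitemia, 2.5% hematocrit final) are added to compound in RPMI-1640/Albumax II medium, grown 72 h at 37C in low oxygen, then lysed with saponin/Triton-X containing SYBR Green and read by fluorescence.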
Numbers without * were called inactive; i = inactive; [ ] = dose if it differs, or a comment. Potency means the concentration at half of the fitted maximal effect.

SMILES	Pf Dd2 growth
O=C1NCCN2CC3(CCN(S(=O)(=O)c4cccc(F)c4)CC3)CC12 (stereo not given)	-8%
Cc1cc(C)cc(-n2c(SCC(=O)NCc3ccc(F)cc3)nc3c([nH]c4ccccc43)c2=O)c1	11µM*
CN(C)CCCNC(=O)c1cc2c(n1C)CCN(Cc1ccc(F)cc1)C2	-20%
C=C[C@H]1CN2CC[C@H]1C[C@@H]2CNC(=O)c1ccc(-c2ccccc2)cc1	-25%[44.1 µM]
CCOc1ccc(C2Cn3nnc(-c4nc(-c5ccc(OC)c(F)c5)no4)c3CO2)cc1 (stereo not given)	i
N#CCn1ccn2nc3c(c2c1=O)CCCC3	i
COCC[C@]1(O)CCN(C(=O)c2ccc(OCC(N)=O)cc2)C[C@H]1C	-1%
CNC(=O)[C@@H]1C[C@@H](n2cc(CNC(=O)Nc3ccc(C)c(Cl)c3)nn2)CN1	-9%
COCC(=O)N[C@@H]1CN(C(=O)c2ccc(F)cc2)CC[C@@H]1CO	14%
O=C(CSc1nc2c(oc3ccccc32)c(=O)n1-c1ccccc1F)Nc1ccccc1	-12%
COCCOCc1nc(C2CCCCN2C(=O)NCc2ccccc2)no1 (stereo not given)	-18%
CCS(=O)(=O)N1CCC(Nc2cccnc2)C1 (stereo not given)	17%[5.79 µM]
O=C(c1ccsc1)N1CC(c2nnc(-c3ccncc3)o2)C2(CCOCC2)C1 (stereo not given)	i
COc1ccccc1N1CCN(c2ncccc2-c2nc(-c3ccc(Cl)cc3)no2)CC1	36%
CC(C)NC(=O)c1nc(-c2ccc(Cl)cc2)c2ccccn12	2%
COCCn1cc(CN(C)Cc2ccccc2)ccc1=O	3%
Cc1cccc(OCc2nnc(-c3ccccc3)o2)c1	-20%
CCOc1cc(-c2noc(-c3ncn4c3COC(c3ccc(OC)cc3)C4)n2)ccc1OC (stereo not given)	2.5µM*
Cc1cccc(NC(=O)Nc2ccc(C)n(CC(=O)NCCC(C)C)c2=O)c1	-9%
CC(=O)N1CCCN(Cc2nnc(C(=O)N3CCC[C@@H]3c3cccc(F)c3)n2-c2ccccc2)CC1	-9%
CCSc1nc(-c2ccccc2F)nc2c1Cc1c(CO)cnc(C)c1O2	10%
C#CCN(C)CC[C@@H]1CC[C@H](O)[C@@H](C(=O)N(C)Cc2ccccc2)O1	-12%[44.1 µM]
CCN(CC)[C@H]1[C@@H]2OC[C@@H](O2)[C@@H](NCc2ccccc2OC)[C@@H]1O	i
CCN(CC)C(=O)[C@@H]1CCC[C@@H](NCc2nccn2C)CN(C)C(=O)C1	8%[44.1 µM]
Oc1ccc(-c2nc(C3CC3)nc3c2CCN(Cc2ccc(OC(F)(F)F)cc2)CC3)cc1	-2%
SMILES	Pf Dd2 growth
Cc1cccc(C(=O)N2CCOc3ccc(CCC(N)=O)cc3C2)c1	-18%
CC1=NOC2(CCN(Cc3ccc(N(C)C)cc3)C2)C1 (stereo not given)	i
Cc1ncc(CO)c2c1Oc1nc(-c3ccccc3)nc(SCC(=O)Nc3cccc(C(F)(F)F)c3)c1C2	i
CCOC(=O)Cn1c(-c2cccs2)cc2cc(Cl)ccc21	-12%
O=C1NC2(CCN(Cc3ccsc3)CC2)Oc2ccccc21	-23%[44.1 µM]
CCOC(=O)c1ccc(N2C(=O)c3[nH]nc(-c4ccc(OCC)cc4)c3C2c2ccc(OC)cc2OC)cc1 (stereo not given)	7.9µM*
CCC(CC)c1cc([C@H]2CN3CC[C@H]2C[C@@H]3CNC(=O)c2cccs2)nc(-c2ccncc2)n1	0.25µM*
CC(C)c1ccc(N2C(=O)[C@@H]3C[C@@H](NC(=O)C4CCN(c5nccc(C(F)(F)F)n5)CC4)CCN3C2=O)cc1	i
C[S+](=O)([O-])CCn1ncc2cc(OCc3cccc(-c4ccccc4O)c3)ccc21	7.9µM*
O=C(CN1CCOCC1)N1CCC(N2C(=O)C3(CCCCC3)C2c2ccccc2)CC1 (stereo not given)	i
CCOc1ccccc1NC(=O)N1CCC(N2C(=O)C3(CCCC3)C2c2ccccc2)CC1 (stereo not given)	8.9µM*
COc1ccc(C2Cn3nnc(-c4nc(-c5ccc(OC)c(F)c5)no4)c3CO2)cc1 (stereo not given)	-23%
CC(=O)c1cc(CN2CCC3(CC2)C(C(=O)O)CC(=O)N3C)n(C)c1 (stereo not given)	-8%
COCC(=O)N[C@@H]1CN(Cc2cccnc2)C[C@H]1CN(C)C	-22%
O=C(NCc1ccco1)N[C@@H]1[C@@H](Cc2ccccc2)[C@H]2OCC[C@@H]12	-15%
O=C(C[C@@H]1CCNC[C@@H]1Cc1cc(-c2ccccc2)on1)N1CCOCC1	10%[44.1 µM]
COc1cc2nc(Cl)nc(N3CC4CCC(C3)N4CC(F)(F)F)c2cc1OC	5µM*
CSc1ccc(NC(=O)C2CCN(c3ncccn3)CC2)cc1	i
Cc1ccc(OCCSc2nnc(-c3cccs3)o2)cc1	11µM*
CN(C)C(=O)NCc1cc2n(n1)CCN(Cc1cn[nH]c1-c1ccccc1)C2	-1%
CC(C)(C)c1ccc(-c2cc(C[C@H]3CNCC[C@H]3CC(=O)N3CCC(n4c(=O)[nH]c5ccccc54)CC3)no2)cc1	6.3µM*
O=C(NCc1ccccc1-n1ccnc1)C1CC(=O)N(Cc2cccnc2)C1 (stereo not given)	8%
Cc1csc(NC(=O)c2ccc3c(c2)OCC(=O)N(Cc2cnn(C)c2)C3)n1	i
O=C(c1ccc(F)c(F)c1)N1CCC(Oc2ncccc2C(=O)N2CCCCC2)C1 (stereo not given)	i
O=C(CN1CCCC1=O)N1CCC(C2CCNC2)CC1 (stereo not given)	19%
SMILES	Pf Dd2 growth
NC(=O)[C@@H](Cc1c[nH]c2ccccc12)NC(=O)[C@@H]1C[C@@H](NS(=O)(=O)c2cccs2)CCN1C(=O)COCC(=O)O	1%
COc1ccc(C(=O)NCCn2cc(SCC(=O)Nc3ccc(F)cc3)c3ccccc32)cc1	i
CN1C(=O)c2cccn2CC1CNC(=O)c1[nH]nc2c1COc1ccccc1-2 (stereo not given)	8.9µM*
CC(=O)Nc1ccc(CN2C(=O)OC3(CCN(C(=O)c4ccnn4C)CC3)C2(C)c2ccccc2)cc1 (stereo not given)	i
CCC(CC)c1cc([C@H]2CN3CC[C@H]2C[C@@H]3CNC2CCN(C(C)=O)CC2)nc(-c2ccncc2)n1	4.5µM*
CCNc1ncc(C(=O)N[C@H](c2cccs2)C2CC(O)C2)cn1 (stereo not given in full)	-25%
Fc1ccc(-c2noc([C@@H]3Cc4nc[nH]c4CN3Cc3cccs3)n2)cc1Cl	10µM*
Cn1cc(-c2cccc(Cl)c2)c2nc(CO)cn2c1=O	i
CN1C[C@H]2CN(Cc3ccc(C(=O)O)cc3)CCN2C1=O	-5%[44.1 µM]
Cc1ccc2[nH]c(CN3CC[C@H]4NCCC[C@]4(CO)C3)cc(=O)c2c1	-30%
O=C(O)c1ccc2nc(-c3cc4cccc(O)c4oc3=O)[nH]c2c1	-12%
CCC(=O)N1CCC(n2c(C)cnc2C2CC2)CC1	17%
O=C(CN1CCCCCC1)N1CCC(N2C(=O)C3(CCCC3)C2c2ccccc2)CC1 (stereo not given)	4.5µM*
COc1ccc2c(c1)c1c(c(=O)n(-c3ccc(F)c(Cl)c3)c(=O)n1Cc1ccccc1F)n2C	16%
COc1ccccc1-c1cc([C@H]2CN3CC[C@H]2C[C@@H]3COC(=O)Nc2ccccc2)nc(C)n1	i
Cc1cc(C)cc(NC(=O)CN2C(=O)CN=C(c3ccccc3)c3cc(Cl)ccc32)c1	-18%
O=C(Nc1ccc2c(c1)OCO2)c1cccc2c1CCN2C(=O)Nc1ccc(F)cc1	-16%
